{"source": "the supplement of paper PMC11732987", "about": "“Enantioselective OTUD7B fragment discovery through chemoproteomics screening and high-throughput optimisation” (Communications Chemistry, 2025)", "test_in_all_cases": "log2 ratio of Biotin-Ahx-Ub-VS probe labelling (fragment/DMSO); higher = less target engagement (more negative = stronger competition), active = hit call of the paper (q ≤ 0.05, log2 ratio ≤ -1)", "details_in_all_cases": "compound concentration: 200 uM; treatment time: 3 h", "key": {"USP19": {"biological_target": "T1, USP19 (UniProt O94966)", "T1 sequence (whole entry)": "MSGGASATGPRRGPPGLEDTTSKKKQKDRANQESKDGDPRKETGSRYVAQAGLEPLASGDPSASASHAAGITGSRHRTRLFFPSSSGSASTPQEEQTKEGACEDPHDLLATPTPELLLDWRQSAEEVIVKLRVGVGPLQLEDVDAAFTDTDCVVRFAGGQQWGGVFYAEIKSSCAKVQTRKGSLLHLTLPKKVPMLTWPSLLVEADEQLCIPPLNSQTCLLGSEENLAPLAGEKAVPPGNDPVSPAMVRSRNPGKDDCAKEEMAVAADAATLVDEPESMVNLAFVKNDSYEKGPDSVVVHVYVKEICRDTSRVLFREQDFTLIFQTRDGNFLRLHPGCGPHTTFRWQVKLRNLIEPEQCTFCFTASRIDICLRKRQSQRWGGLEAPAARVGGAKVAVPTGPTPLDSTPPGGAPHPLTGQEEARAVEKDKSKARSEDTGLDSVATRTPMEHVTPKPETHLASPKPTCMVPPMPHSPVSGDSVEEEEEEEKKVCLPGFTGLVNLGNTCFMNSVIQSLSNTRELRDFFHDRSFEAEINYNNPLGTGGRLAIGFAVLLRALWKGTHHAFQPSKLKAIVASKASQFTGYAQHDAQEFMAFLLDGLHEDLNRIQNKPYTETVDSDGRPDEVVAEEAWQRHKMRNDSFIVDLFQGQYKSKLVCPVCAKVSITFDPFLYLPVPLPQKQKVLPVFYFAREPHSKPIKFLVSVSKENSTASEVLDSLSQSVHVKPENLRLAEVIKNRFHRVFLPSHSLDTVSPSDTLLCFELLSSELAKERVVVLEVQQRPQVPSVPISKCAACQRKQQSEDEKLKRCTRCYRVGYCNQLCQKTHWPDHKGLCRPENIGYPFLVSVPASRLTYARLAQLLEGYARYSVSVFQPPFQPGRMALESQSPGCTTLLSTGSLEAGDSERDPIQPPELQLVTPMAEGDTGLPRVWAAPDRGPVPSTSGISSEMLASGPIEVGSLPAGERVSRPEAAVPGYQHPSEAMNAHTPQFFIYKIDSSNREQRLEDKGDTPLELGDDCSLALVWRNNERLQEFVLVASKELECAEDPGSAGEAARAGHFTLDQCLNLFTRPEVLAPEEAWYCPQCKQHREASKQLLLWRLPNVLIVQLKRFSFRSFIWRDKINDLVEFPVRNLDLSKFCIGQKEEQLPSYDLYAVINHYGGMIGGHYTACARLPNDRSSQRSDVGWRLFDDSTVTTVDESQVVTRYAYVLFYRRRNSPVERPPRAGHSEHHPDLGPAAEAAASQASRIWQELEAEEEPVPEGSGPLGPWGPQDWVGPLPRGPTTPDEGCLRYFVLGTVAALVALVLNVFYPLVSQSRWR", "summary_of_the_method": "(§1)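 Each value is an average log2 ratio of fragment to vehicle, tested by unpaired t-test. The underlying Spectronaut label-free quantities were global-median-normalised, and only proteins with ≥2 unique peptides were included. Triplicate HEK293T lysate samples (495 µg) were exposed to fragment at 200 µM or vehicle for 3 h, then to Biotin-Ahx-Ub-VS at 0.5 µM final for 1 h, before NeutrAvidin enrichment of labelled DUBs, LysC and trypsin digestion, and diaPASEF LC-MS/MS.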"}, "USP24": {"biological_target": "USP24 (UniProt Q9UPU5)", "sequence (Q9UPU5 whole entry)": "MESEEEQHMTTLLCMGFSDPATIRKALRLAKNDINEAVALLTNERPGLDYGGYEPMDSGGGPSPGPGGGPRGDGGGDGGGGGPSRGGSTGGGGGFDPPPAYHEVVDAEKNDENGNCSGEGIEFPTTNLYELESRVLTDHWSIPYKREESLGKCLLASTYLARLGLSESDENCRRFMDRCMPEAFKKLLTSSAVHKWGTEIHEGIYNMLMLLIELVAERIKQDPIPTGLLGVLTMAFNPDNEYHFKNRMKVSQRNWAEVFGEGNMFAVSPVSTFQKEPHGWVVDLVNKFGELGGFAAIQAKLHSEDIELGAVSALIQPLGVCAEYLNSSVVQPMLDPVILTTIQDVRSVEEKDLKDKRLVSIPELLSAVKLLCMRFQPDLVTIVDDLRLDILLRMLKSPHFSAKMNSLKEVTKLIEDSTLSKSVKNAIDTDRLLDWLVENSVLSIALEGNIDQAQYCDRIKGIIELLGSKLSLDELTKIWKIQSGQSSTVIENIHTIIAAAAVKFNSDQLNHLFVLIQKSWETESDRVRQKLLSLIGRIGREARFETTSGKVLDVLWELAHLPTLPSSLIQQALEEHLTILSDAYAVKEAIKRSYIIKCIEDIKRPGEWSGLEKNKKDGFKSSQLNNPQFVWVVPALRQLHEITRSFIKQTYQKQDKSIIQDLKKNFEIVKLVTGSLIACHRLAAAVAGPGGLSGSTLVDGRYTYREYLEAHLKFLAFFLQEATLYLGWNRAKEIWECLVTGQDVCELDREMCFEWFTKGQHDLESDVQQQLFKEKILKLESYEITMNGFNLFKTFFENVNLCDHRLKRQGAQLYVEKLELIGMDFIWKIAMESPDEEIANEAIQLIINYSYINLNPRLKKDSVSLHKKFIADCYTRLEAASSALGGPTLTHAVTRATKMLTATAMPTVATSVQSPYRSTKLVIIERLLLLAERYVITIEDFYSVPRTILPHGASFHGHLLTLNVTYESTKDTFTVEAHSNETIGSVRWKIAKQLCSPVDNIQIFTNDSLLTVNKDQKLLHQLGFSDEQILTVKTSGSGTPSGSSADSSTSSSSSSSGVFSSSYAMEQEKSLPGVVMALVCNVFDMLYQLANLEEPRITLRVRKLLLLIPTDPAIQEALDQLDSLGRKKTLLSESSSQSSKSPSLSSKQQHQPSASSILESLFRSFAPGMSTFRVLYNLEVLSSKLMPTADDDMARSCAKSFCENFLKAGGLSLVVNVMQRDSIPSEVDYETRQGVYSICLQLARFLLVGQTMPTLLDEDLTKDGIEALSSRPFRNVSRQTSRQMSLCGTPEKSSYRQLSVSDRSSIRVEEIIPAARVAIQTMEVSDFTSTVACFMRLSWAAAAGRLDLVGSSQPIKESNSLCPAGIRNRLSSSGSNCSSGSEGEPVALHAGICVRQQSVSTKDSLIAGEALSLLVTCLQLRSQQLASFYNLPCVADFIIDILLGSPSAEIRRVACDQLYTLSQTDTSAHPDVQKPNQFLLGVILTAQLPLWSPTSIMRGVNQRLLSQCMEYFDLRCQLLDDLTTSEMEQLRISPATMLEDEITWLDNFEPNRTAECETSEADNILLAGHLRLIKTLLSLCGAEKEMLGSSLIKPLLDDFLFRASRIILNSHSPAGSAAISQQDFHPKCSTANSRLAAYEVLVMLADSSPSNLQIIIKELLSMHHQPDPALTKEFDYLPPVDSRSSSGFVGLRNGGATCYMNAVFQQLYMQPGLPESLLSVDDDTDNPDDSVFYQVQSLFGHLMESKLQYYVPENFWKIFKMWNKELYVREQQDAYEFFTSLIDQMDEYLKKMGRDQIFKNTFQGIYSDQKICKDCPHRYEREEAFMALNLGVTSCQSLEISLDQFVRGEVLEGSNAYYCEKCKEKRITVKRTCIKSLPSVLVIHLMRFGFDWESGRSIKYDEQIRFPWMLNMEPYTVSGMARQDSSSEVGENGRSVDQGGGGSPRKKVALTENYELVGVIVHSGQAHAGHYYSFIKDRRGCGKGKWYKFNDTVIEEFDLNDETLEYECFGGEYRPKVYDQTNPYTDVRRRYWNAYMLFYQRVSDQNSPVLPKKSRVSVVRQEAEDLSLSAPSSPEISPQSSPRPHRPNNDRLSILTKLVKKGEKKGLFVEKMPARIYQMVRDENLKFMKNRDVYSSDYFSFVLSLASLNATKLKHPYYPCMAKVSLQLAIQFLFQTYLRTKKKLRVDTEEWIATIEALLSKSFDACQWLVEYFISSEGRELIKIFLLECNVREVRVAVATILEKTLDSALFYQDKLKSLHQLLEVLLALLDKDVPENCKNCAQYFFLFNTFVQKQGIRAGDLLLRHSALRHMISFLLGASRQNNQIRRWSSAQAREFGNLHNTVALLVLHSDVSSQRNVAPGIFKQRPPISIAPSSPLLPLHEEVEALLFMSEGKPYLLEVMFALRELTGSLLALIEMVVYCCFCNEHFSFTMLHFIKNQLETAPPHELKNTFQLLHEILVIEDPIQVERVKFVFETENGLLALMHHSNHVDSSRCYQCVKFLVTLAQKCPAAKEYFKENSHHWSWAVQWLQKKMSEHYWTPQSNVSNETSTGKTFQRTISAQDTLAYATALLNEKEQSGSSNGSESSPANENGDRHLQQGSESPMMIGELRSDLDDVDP", "summary_of_the_method": "as §1"}, "USP25": {"biological_target": "T2, USP25 (UniProt Q9UHP3)", "T2 sequence (whole entry)": "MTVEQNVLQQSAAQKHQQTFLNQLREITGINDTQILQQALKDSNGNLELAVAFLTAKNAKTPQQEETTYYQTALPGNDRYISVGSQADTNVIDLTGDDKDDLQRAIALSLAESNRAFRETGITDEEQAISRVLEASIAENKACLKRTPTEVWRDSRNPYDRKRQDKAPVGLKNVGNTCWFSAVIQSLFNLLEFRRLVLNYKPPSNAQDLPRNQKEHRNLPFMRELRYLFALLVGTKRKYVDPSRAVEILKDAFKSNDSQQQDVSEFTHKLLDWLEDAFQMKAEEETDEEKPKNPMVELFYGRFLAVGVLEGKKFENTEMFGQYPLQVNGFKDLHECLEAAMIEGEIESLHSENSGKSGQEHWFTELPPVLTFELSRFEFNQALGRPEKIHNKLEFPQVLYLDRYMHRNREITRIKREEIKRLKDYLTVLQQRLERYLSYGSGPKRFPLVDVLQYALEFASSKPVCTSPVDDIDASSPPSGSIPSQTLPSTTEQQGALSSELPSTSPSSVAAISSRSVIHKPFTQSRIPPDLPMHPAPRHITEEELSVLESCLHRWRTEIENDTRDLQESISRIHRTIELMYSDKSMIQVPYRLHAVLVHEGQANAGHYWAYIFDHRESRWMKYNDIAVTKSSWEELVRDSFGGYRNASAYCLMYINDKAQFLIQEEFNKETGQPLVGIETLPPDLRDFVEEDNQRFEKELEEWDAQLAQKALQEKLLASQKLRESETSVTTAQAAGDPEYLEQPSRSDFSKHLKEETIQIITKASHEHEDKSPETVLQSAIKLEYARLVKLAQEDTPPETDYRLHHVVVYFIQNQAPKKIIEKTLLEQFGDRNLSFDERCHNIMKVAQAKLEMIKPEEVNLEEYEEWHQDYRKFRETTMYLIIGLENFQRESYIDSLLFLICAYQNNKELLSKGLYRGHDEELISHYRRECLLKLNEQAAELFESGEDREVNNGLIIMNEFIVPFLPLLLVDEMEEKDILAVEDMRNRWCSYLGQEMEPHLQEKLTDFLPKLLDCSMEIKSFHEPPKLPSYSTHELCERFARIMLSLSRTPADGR", "summary_of_the_method": "as §1"}, "USP28": {"biological_target": "T3, USP28 (UniProt Q96RU2)", "T3 sequence (whole entry)": "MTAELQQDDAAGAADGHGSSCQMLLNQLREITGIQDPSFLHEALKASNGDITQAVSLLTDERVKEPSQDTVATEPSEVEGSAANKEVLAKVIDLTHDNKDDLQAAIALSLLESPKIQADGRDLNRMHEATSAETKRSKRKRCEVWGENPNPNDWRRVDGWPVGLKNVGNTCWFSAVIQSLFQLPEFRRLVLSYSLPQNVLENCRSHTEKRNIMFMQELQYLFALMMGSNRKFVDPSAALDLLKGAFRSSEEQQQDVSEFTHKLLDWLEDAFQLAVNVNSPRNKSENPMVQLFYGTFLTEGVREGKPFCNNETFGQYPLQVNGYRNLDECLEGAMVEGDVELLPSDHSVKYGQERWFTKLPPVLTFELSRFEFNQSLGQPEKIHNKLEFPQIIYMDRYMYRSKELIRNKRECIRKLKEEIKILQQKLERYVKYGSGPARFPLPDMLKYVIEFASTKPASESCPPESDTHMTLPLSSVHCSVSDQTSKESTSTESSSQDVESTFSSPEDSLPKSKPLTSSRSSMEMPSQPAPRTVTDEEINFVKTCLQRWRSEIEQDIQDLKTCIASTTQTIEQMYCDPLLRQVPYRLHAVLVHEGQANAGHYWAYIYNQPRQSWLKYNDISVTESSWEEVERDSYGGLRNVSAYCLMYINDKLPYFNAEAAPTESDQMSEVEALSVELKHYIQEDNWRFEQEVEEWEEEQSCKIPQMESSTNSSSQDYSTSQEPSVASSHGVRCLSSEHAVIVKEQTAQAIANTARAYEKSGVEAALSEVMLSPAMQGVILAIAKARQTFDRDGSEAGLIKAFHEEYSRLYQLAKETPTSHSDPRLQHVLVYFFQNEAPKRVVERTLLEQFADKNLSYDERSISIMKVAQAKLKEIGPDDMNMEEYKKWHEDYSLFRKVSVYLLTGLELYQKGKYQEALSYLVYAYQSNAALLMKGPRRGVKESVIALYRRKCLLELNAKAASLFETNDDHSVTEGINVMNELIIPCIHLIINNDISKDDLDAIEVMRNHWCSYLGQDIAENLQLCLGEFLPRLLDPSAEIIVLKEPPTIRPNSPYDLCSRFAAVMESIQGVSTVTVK", "summary_of_the_method": "as §1"}}, "note": "Unmarked numbers belong to inactive results.", "data": [{"compound": "Cc1ccccc1CN(C)C(=O)CCl", "values": [{"measurement": "log2 ratio of Biotin-Ahx-Ub-VS probe labelling", "setting": "USP19", "result": -0.829}, {"measurement": "log2 ratio of Biotin-Ahx-Ub-VS probe labelling", "setting": "USP24", "result": "-1.38 (active)"}, {"measurement": "log2 ratio of Biotin-Ahx-Ub-VS probe labelling", "setting": "USP25", "result": "-1.03 (active)"}, {"measurement": "log2 ratio of Biotin-Ahx-Ub-VS probe labelling", "setting": "USP28", "result": "-1.35 (active)"}]}]}
